Where “and” joins values, the source holds several entries; their conditions need not be identical. Equal entries are not always repeated. The whole screen tested about 5,500 compounds, of which about 2,000 (36%) were called active. Roughly 18% stayed inconclusive and do not appear here. Rule as the data show it: active = normalized growth mostly below about 0.91 (no sharp cut-off); inconclusive = no clear call, values can overlap the other calls; inactive = mostly above about 0.92. The list shows a part of the results.
Assay: chemical genetic growth profiling, strain panel (AID 1159580);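 also: tested at 20 µM; growth read once vehicle control cultures reached saturation at 30 °C; 1 = growth at the plate median or of vehicle wells; lower values mean less growth of the strain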
Conditions: S. cerevisiae deletion strains, growth OD
[1] = locus YBR229C, strain ROT2, stronger effect = lower value
[2] = locus YDL101C, strain DUN1, stronger effect = lower value
[3] = locus YDL134C, strain PPH21, stronger effect = lower value
[4] = locus YDR150W, strain NUM1, stronger effect = lower value
[5] = locus YEL061C, strain CIN8, stronger effect = lower value
[6] = locus YGR078C, strain PAC10, stronger effect = lower value
[7] = locus YHR030C, strain SLT2, stronger effect = lower value
[8] = locus YJL187C, strain SWE1, stronger effect = lower value
[9] = locus YJR043C, strain POL32, stronger effect = lower value
[10] = locus YJR075W, strain HOC1, stronger effect = lower value
[11] = locus YKL190W, strain CNB1, stronger effect = lower value
[12] = locus YLR039C, strain RIC1, stronger effect = lower value
[13] = locus YLR262C, strain YPT6, stronger effect = lower value
[14] = locus YMR263W, strain SAP30, stronger effect = lower value
[15] = locus YMR307W, strain GAS1, stronger effect = lower value
[16] = locus YNL153C, strain GIM3, stronger effect = lower value
[17] = locus YOL006C, strain TOP1, stronger effect = lower value
[18] = locus YPL241C, strain CIN2, stronger effect = lower value

Measured: normalized growth

Nc1ccccc1C(=O)CC(N)C(=O)O (configuration not stated)
inactive: locus YAL021C, strain ccr4, stronger effect = lower value 1.01 | locus YAL026C, strain drs2, stronger effect = lower value 1.01 | locus YAL030W, strain snc1, stronger effect = lower value 0.992 | locus YBL061C, strain skt5, stronger effect = lower value 1 | locus YBR009C, strain hhf1, stronger effect = lower value 1.01 | locus YBR021W, strain FUR4, stronger effect = lower value 1.06 | locus YBR023C, strain chs3, stronger effect = lower value 1 | locus YBR171W, strain sec66, stronger effect = lower value 0.99 | [1] 1.01 | locus YBR231C, strain swc5, stronger effect = lower value 0.97 | locus YBR279W, strain paf1, stronger effect = lower value 1.01 | locus YCL011C, strain gbp2, stronger effect = lower value 1.01 | locus YCL016C, strain dcc1, stronger effect = lower value 1 | locus YCL029C, strain bik1, stronger effect = lower value 0.968 | locus YCL069W, strain vba3, stronger effect = lower value 1.01 | locus YCR088W, strain abp1, stronger effect = lower value 0.989 | locus YDL005C, strain med2, stronger effect = lower value 0.989 | locus YDL035C, strain GPR1, stronger effect = lower value 1.01 | locus YDL040C, strain nat1, stronger effect = lower value 0.989 | locus YDL074C, strain BRE1, stronger effect = lower value 0.968 | [2] 0.995 | [3] 1.07 | locus YDL185W, strain tfp1, stronger effect = lower value 0.947 | locus YDL192W, strain arf1, stronger effect = lower value 0.984 | locus YDR001C, strain nth1, stronger effect = lower value 0.99 | locus YDR069C, strain doa4, stronger effect = lower value 0.984 | locus YDR101C, strain arx1, stronger effect = lower value 0.956 | locus YDR137W, strain rgp1, stronger effect = lower value 0.998 | [4] 0.997 | locus YDR159W, strain sac3, stronger effect = lower value 0.981 | locus YDR162C, strain NBP2, stronger effect = lower value 1.01 | locus YDR195W, strain ref2 0.94 | locus YDR297W, strain sur2, stronger effect = lower value 0.994 | locus YDR318W, strain mcm21, stronger effect = lower value 1.01 | locus YDR334W, strain swr1, stronger effect = lower value 0.99 | locus YDR335W, strain msn5, stronger effect = lower value 1 | locus YDR388W, stronger effect = lower value 0.994 | locus YDR392W, strain spt3, stronger effect = lower value 0.907 | locus YDR502C, strain sam2, stronger effect = lower value 1 | locus YEL003W, strain gim4, stronger effect = lower value 1.01 | locus YEL037C, strain rad23, stronger effect = lower value 1 | locus YEL061C, strain CIN8 (second series), stronger effect = lower value 0.992 | [5] 1 | locus YER015W, strain faa2, stronger effect = lower value 1.01 | locus YER016W, strain bim1, stronger effect = lower value 0.996 | locus YER110C, stronger effect = lower value 0.975 | locus YER111C, strain swi4, stronger effect = lower value 0.998 | locus YER155C, strain BEM2 (second series), stronger effect = lower value 0.939 | locus YER155C, strain BEM2, stronger effect = lower value 0.997 | locus YER167W, strain BCK2, stronger effect = lower value 1.01 | locus YFR010W, strain ubp6, stronger effect = lower value 1.01 | locus YGL078C, strain dbp3, stronger effect = lower value 0.989 | locus YGL086W, strain mad1, stronger effect = lower value 0.954 | locus YGL167C, strain pmr1, stronger effect = lower value 0.997 | locus YGL173C, strain kem1, stronger effect = lower value 1 | locus YGL227W, strain vid30, stronger effect = lower value 0.996 | locus YGL240W, strain doc1, stronger effect = lower value 0.941 | locus YGL248W, strain PDE1, stronger effect = lower value 1.01 | locus YGL253W, strain hxk2, stronger effect = lower value 1.03 | [6] 0.998 | locus YGR135W, strain pre9, stronger effect = lower value 1 | locus YGR229C, strain SMI1, stronger effect = lower value 1.01 | locus YGR252W, strain gcn5, stronger effect = lower value 1.17 | locus YHR013C, strain ard1, stronger effect = lower value 0.998 | locus YHR027C, strain rpn1, stronger effect = lower value 0.984 | [7] 0.989 and 1.03 | locus YHR079C, strain IRE1 (second series), stronger effect = lower value 0.992 | locus YHR079C, strain IRE1, stronger effect = lower value 1.05 | locus YHR094C, strain hxt1, stronger effect = lower value 0.995 | locus YHR129C, strain ARP1, stronger effect = lower value 1.01 | locus YHR142W, strain chs7, stronger effect = lower value 0.995 | locus YHR200W, strain rpn10, stronger effect = lower value 0.995 | locus YIL066C, strain RNR3, stronger effect = lower value 1 | locus YIL073C, strain SPO22, stronger effect = lower value 0.986 | locus YIL125W, strain kgd1, stronger effect = lower value 0.993 | locus YIR030C, strain dcg1, stronger effect = lower value 0.997 | locus YJL092W, strain hpr5, stronger effect = lower value 1.01 | locus YJL095W, strain BCK1 (second series), stronger effect = lower value 0.993 | locus YJL095W, strain BCK1, stronger effect = lower value 0.998 and 1.02 | locus YJL115W, strain asf1, stronger effect = lower value 0.985 | locus YJL129C, strain trk1, stronger effect = lower value 1.03 | locus YJL134W, strain LCB3, stronger effect = lower value 0.991 | locus YJL154C, strain vps35, stronger effect = lower value 0.991 | locus YJL164C, strain tpk1, stronger effect = lower value 1.03 | locus YJL166W, strain qcr8, stronger effect = lower value 0.991 | locus YJL168C, strain set2, stronger effect = lower value 0.985 | locus YJL187C, strain SWE1 (second series), stronger effect = lower value 0.992 | [8] 1.02 | [9] 1.01 | locus YJR066W, strain TOR1, stronger effect = lower value 0.952 | [10] 0.995 | locus YKL009W, strain mrt4, stronger effect = lower value 0.964 | locus YKL068W, stronger effect = lower value 0.975 | locus YKL085W, strain MDH1 (second series), stronger effect = lower value 0.983 | locus YKL085W, strain MDH1, stronger effect = lower value 0.983 | locus YKL160W, strain elf1, stronger effect = lower value 1.02 | [11] 1.01 | locus YKR001C, strain vps1, stronger effect = lower value 0.959 | locus YKR026C, strain gcn3, stronger effect = lower value 0.992 | locus YKR091W, strain srl3, stronger effect = lower value 0.991 | locus YLL001W, strain dnm1, stronger effect = lower value 1 | locus YLL026W, stronger effect = lower value 0.994 | locus YLL041C, strain sdh2, stronger effect = lower value 0.998 | locus YLR027C, strain aat2, stronger effect = lower value 1.01 | [12] 0.91 | locus YLR058C, strain SHM2, stronger effect = lower value 1.01 | locus YLR102C, strain apc9, stronger effect = lower value 0.984 | locus YLR113W, strain HOG1, stronger effect = lower value 1.02 | locus YLR221C, strain rsa3, stronger effect = lower value 0.987 | locus YLR258W, strain gsy2, stronger effect = lower value 1.01 | locus YLR262C, strain YPT6 (second series), stronger effect = lower value 1 | [13] 0.896 | locus YLR268W, strain sec22, stronger effect = lower value 0.957 | locus YLR320W, strain mms22, stronger effect = lower value 0.983 | locus YLR330W, strain CHS5, stronger effect = lower value 0.989 | locus YLR342W, strain FKS1 (second series), stronger effect = lower value 1.02 | locus YLR342W, strain FKS1, stronger effect = lower value 0.992 | locus YLR357W, strain rsc2, stronger effect = lower value 0.984 | locus YLR370C, strain arc18, stronger effect = lower value 0.992 | locus YLR371W, strain rom2, stronger effect = lower value 0.984 | locus YLR384C, strain iki3, stronger effect = lower value 0.972 | locus YLR418C, strain cdc73, stronger effect = lower value 1.06 | locus YML016C, strain PPZ1, stronger effect = lower value 0.989 | locus YML032C, strain rad52, stronger effect = lower value 1.02 | locus YML120C, strain ndi1, stronger effect = lower value 1 | locus YML124C, strain tub3, stronger effect = lower value 0.994 | locus YMR058W, strain fet3, stronger effect = lower value 1 | locus YMR078C, strain ctf18, stronger effect = lower value 0.98 | locus YMR125W, strain sto1, stronger effect = lower value 1.02 | locus YMR129W, stronger effect = lower value 1 | locus YMR205C, strain PFK2, stronger effect = lower value 1.02 | locus YMR223W, strain ubp8, stronger effect = lower value 0.995 | locus YMR231W, strain pep5, stronger effect = lower value 0.996 | [14] 0.995 | [15] 1.16 | locus YNL067W, strain RPL9B, stronger effect = lower value 0.998 | locus YNL071W, strain lat1, stronger effect = lower value 1 | [16] 0.988 | locus YNL183C, strain NPR1, stronger effect = lower value 0.965 | locus YNL209W, strain ssb2, stronger effect = lower value 1 | locus YNL233W, strain BNI4, stronger effect = lower value 0.993 | locus YNL248C, strain rpa49, stronger effect = lower value 0.914 | locus YNL250W, strain rad50, stronger effect = lower value 0.935 | locus YNL271C, strain bni1, stronger effect = lower value 0.984 | locus YNL298W, strain CLA4, stronger effect = lower value 0.991 | locus YNL307C, strain MCK1, stronger effect = lower value 0.982 | locus YNL322C, strain KRE1 (second series), stronger effect = lower value 1 | locus YNR049C, strain mso1, stronger effect = lower value 1.02 | locus YNR052C, strain pop2, stronger effect = lower value 1.02 | [17] 0.831 | locus YOL012C, strain htz1 0.879 | locus YOL147C, strain pex11, stronger effect = lower value 0.991 | locus YOR001W, strain rrp6, stronger effect = lower value 0.972 | locus YOR061W, strain CKA2, stronger effect = lower value 0.992 | locus YOR069W, strain VPS5, stronger effect = lower value 0.993 | locus YOR070C, strain gyp1, stronger effect = lower value 1 | locus YOR080W, strain dia2, stronger effect = lower value 1 | locus YOR083W, strain WHI5, stronger effect = lower value 1.02 | locus YOR106W, strain vam3, stronger effect = lower value 1.02 | locus YOR136W, strain idh2, stronger effect = lower value 0.972 | locus YOR144C, strain elg1, stronger effect = lower value 0.996 | locus YOR184W, strain ser1, stronger effect = lower value 0.978 | locus YOR231W, strain MKK1, stronger effect = lower value 1.04 | locus YOR265W, strain rbl2, stronger effect = lower value 1 | locus YOR270C, strain vph1, stronger effect = lower value 1.04 | locus YOR290C, strain snf2, stronger effect = lower value 0.994 | locus YOR316C, strain cot1, stronger effect = lower value 0.994 | locus YPL051W, strain arl3, stronger effect = lower value 1 | locus YPL078C, strain atp4, stronger effect = lower value 1.01 | locus YPL106C, strain sse1, stronger effect = lower value 0.966 | locus YPL240C, strain hsp82, stronger effect = lower value 0.992 | [18] 1.01 | locus YPL256C, strain CLN2, stronger effect = lower value 1.04 | locus YPR119W, strain clb2, stronger effect = lower value 0.985 | locus YPR141C, strain kar3, stronger effect = lower value 0.992 | locus YPR163C, strain tif3, stronger effect = lower value 0.986 | locus YPR167C, strain met16, stronger effect = lower value 0.996 | strain wtn01, stronger effect = lower value 0.94

Nc1ccccc1C(=O)N/N=C\c1cccc2ccccc12
active: [3] 0.813 | [5] 0.85 | [7] 0.461 | [12] 0.734 | locus YLR085C, strain ARP6, stronger effect = lower value 0.615 | [13] 0.803 | locus YML094W, strain GIM5, stronger effect = lower value 0.831 | [15] 0.526 | locus YNL298W, strain CLA4 (second series), stronger effect = lower value 0.807 | locus YNR030W, strain Alg12, stronger effect = lower value 0.875 | [17] 0.535 | [18] 0.819
inactive: locus YAL013W, strain DEP1, stronger effect = lower value 0.994 | [1] 0.977 | [2] 1.01 | [4] 0.971 | [6] 0.993 | locus YHR087W, strain rtc3, stronger effect = lower value 0.992 | [8] 0.994 | [9] 1.01 | [10] 0.979 | [11] 0.944 | locus YLR058C, strain SHM2 (second series), stronger effect = lower value 0.991 | locus YMR219W, strain ESC1, stronger effect = lower value 0.989 | [14] 0.992 | [16] 1.01 | locus YNL322C, strain KRE1, stronger effect = lower value 0.992 | locus YPL055C, strain LGE1, stronger effect = lower value 0.973 | locus YPR135W, strain CTF4, stronger effect = lower value 0.66
